Assay outcomes as filed in PubChem BioAssay.
The list is not random: actives were taken first. Their share in the collection is about 1.4%.
EBV gp42 inh: blocks Epstein-Barr virus glycoprotein 42 binding; Fluorescence polarization binding assay, mP read-out; inhibition, % (tested at 21.74 µM); 0.42% of 220,000 active; AID 1085; in the data active = inhibition above about 50%
Target sequence (Q1HVG2 whole entry, looked up): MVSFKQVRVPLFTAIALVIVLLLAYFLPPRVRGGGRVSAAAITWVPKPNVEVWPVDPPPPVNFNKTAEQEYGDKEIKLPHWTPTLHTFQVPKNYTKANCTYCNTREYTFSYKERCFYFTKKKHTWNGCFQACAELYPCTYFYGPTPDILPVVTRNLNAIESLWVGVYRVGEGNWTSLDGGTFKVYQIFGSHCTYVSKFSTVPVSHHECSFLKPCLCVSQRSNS
MCL1-BIM inh: MCL1-BIM-BH3 interaction inhibition (human); inhibition, % at 10.9 µM; 0.68% of 320,000 active; AID 2057; Q07820; GST-MCL1 / FITC-Bim-BH3 fluorescence polarization;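 active = inhibition above the mean inhibition of all tested compounds plus 3 SD, set per campaign, cut at about 40% in these data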;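 also: 0% = DMSO wells and 100% = unlabeled Bim-BH3 peptide control; higher means more loss of mP so more displacement of Bim peptide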
Target sequence (Q07820 whole entry, looked up): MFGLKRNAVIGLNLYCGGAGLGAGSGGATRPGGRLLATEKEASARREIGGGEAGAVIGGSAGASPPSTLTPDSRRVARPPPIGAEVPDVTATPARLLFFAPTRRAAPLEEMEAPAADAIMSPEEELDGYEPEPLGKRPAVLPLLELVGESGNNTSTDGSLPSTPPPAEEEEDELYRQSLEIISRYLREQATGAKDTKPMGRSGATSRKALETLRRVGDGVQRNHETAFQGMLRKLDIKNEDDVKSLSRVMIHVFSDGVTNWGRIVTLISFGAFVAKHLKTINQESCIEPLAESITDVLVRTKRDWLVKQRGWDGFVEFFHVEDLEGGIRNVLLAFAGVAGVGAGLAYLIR
Bcl-xL primary: blocks human Bcl-xL binding to Bim BH3 peptide; Q07817; GST-Bcl-xL / FITC-Bim BH3 peptide fluorescence polarization; inhibition, % at 10.9 µM; 0.7% of 320,000 active; AID 2129;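 active = inhibition above the mean of all tested compounds plus 3 SD, cutoff set per campaign, cut at about 30% in these data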;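 also: 0% = DMSO wells and 100% = unlabeled Bim-BH3 peptide competitor; inhibitors lower millipolarization by displacing the labeled peptide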
E coli Lon inh: inhibits E. coli Lon protease; inhibition, % at 7.94 µM; 0.42% of 360,000 active; P0A9M0; purified E. coli Lon protease, fluorescence polarization; in the data active = inhibition above about 13%, passing the limit was not always enough;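 also: 0% = enzyme with probe and DMSO and 100% = no enzyme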
MEX-5 binding: C. elegans MEX-5 TCR-2 RNA binding activity. activity score (negative = inhibition of binding), % at 10 µM. MEX-5/FITC-TCR2 RNA binding, fluorescence polarization; active compounds read low. 0.38% of 300,000 active. Q9XUB2. AID 1832;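 active = inhibition past about -25% in most replicates, and total fluorescence under double the plate's negative control median, limit read from the data; inconclusive = replicates evenly split on the limit, or fluorescence at least double controls; inactive = too little inhibition in most replicates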;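 also: 0% = DMSO and -100% = 5 µM competing unlabeled TCR2 RNA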
GLD-1 TGE inh: GLD-1-TGE RNA interaction inhibition (C. elegans); purified GLD-1 + fluorescein TGE RNA, fluorescence polarization; 0.44% of 320,000 active; inhibition, % at 5.96 µM; Q17339;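 active = percent inhibition above a per-plate cutoff, the plate mean of test compounds plus 3 SD, cut at about 30% in these data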;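 also: 0% = DMSO wells with GLD-1 and probe and 100% = wells lacking GLD-1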
Bcl-xL conf: Bcl-xL (human) inhibition, MCL1 counter-screen confirmation | 54% of 1,700 active | GST-Bcl-xL / FITC-Bim BH3 peptide FP binding | AID 2166 | inhibition, % at 10.9 µM | shares compounds with MCL1-BIM inh;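 active = inhibition above a cutoff equal to the mean inhibition of all tested compounds plus 3 SD, cut at about 30% in these data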;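 also: 0% = DMSO wells and 100% = unlabeled Bim BH3 control peptide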
MCL1 BIM confirm: confirmation of human MCL1 and BIM-BH3 interaction inhibitors; shares compounds with MCL1-BIM inh; GST-MCL1 / FITC-Bim-BH3 fluorescence polarization; 61% of 1,700 active; inhibition, % at 10.9 µM; AID 2168;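 active = inhibition above the average of all tested compounds plus 3 SD, cut at about 40% in these data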;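 also: 0% = DMSO wells and 100% = unlabeled Bim-BH3 control peptide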
Numbers without * were called inactive; ? = inconclusive; · = no result given; + = active, no number.

SMILES | EBV gp42 inh | MCL1-BIM inh | Bcl-xL primary | E coli Lon inh | MEX-5 binding | GLD-1 TGE inh | Bcl-xL conf | MCL1 BIM confirm
O=C(Cc1cccs1)N1CCN=C1SCc1ccc(Br)cc1 | -12.8 | 6.7 | 7.2 | -1.5 | -0.3 | -0.5 | · | ·
Cc1cccc(C(=O)NNC2=CC(=O)CC(C)(C)C2)c1O | -6.0 | 16.4 | 17.3 | 3.4 | 1.7 | 29.6 | · | ·
O=c1oc2cc(O)ccc2cc1-c1nc2ccccc2o1 | · | · | · | -64.2 | · | · | · | ·
O=C(O)CCCN1C(=O)/C(=C/C=C/c2ccco2)SC1=S | -29.4 | 80.1* | 46.5* | -9.5 | -16.7 | 1.9 | 24.6 | 31.1
COc1ccc(NS(=O)(=O)c2ccc3c(c2)[C@H]2C=CC[C@H]2[C@@H](c2ccc(C(=O)O)cc2)N3)cc1 | · | 54.3* | 27.5 | 11.8 | -61.2* | 8.7 | 10.9 | 26.5
ON(CCc1ccccn1)Cc1ccccc1 | · | · | · | 1.1 | · | · | · | ·
O=C(O)/C=C/C(=O)NCc1ccccn1 | 24.6 | 49.8* | 51.8* | 0.8 | -16.8 | 36.4* | 48.0* | 51.6*
Cc1ccc(C)n1Cc1ccc(C(=O)O)cc1 | 6.7 | 92.2* | 41.0* | -3.2 | · | 22.2 | 36.2* | 110.1*
O=C1c2ccccc2-c2onc3ccc(Oc4ccccc4)c1c23 | -36.4 | 61.1* | 62.7* | -19.3 | -15.2 | 36.8* | 20.5 | 24.7
O=C(O)CSc1cc(NS(=O)(=O)c2ccc(Br)cc2)c2ccccc2c1O | · | 41.7* | 21.2 | 11.3 | -71.0* | 10.5 | 35.4* | 78.8*
CCOC(=O)C1(C)CCN1C(=O)c1ccc2ccccc2c1 (stereo not given) | · | · | · | 3.1 | · | · | · | ·
CCc1noc(C)c1C(=O)N1CCC(CCC(=O)Nc2cccc(OC)c2)CC1 | · | 5.4 | 4.6 | -3.2 | -0.4 | 9.8 | · | ·
CN(Cc1ccccc1)C(=O)COC(=O)CCN1C(=O)C2CC=CCC2C1=O (stereo not given) | · | -14.9 | -4.0 | -7.8 | · | 3.9 | · | ·
CC(Sc1nnc(C2CC2)n1C1CC1)C(=O)c1ccc(F)cc1 (stereo not given) | · | 1.9 | 2.6 | -2.5 | · | 7.5 | · | ·
COC(=O)COc1ccc(/C=C2/NC(=O)N(CC(=O)OC)C2=O)cc1 | -7.1 | -8.0 | 1.8 | 3.0 | 0.0 | 7.0 | · | ·
O=C(O)c1ccc(-n2cccc2/C=N\NC(=O)c2cc3cc(Br)ccc3o2)cc1 | 33.5 | 62.5* | 20.7 | -8.8 | -3.1 | -1.2 | 23.5 | 57.2*
O=C(CC1(c2ccc(Cl)cc2)C2CC3CC(C2)CC1C3)NCCO (stereo not given) | 2.0 | 6.6 | 4.3 | 1.5 | -2.7 | 1.1 | · | ·
COc1ccc(Cl)cc1N(CC(=O)N1CCC(C)CC1)S(C)(=O)=O | -7.2 | 65.3* | 1.1 | -7.5 | 2.0 | -3.1 | 10.6 | 16.7
Cc1ccc(F)cc1CNC(=O)C1CCC(=O)N(CC2CCCCC2)C1 (stereo not given) | · | -2.0 | 2.8 | -5.9 | 0.7 | -5.0 | · | ·
COc1ccc(-c2ccc(CO)o2)cc1N | -15.5 | 5.7 | 2.7 | -6.2 | 2.4 | -3.8 | · | ·
CC(C)OC(=O)c1c2nc3ccccc3nc2n2c1[nH]c(=O)c1ccccc12 | 26.6 | 14.3 | 10.7 | · | -21.8 | 47.9* | · | ·
CC(C(=O)NCCSCc1cccc(Cl)c1)N(c1ccccc1)S(C)(=O)=O (stereo not given) | · | 6.5 | 4.7 | -6.4 | -2.0 | -8.7 | · | ·
CCn1c2ccccc2c2cc([N+](=O)[O-])ccc21 | -20.9 | -4.4 | 0.1 | -5.1 | 2.4 | 9.0 | · | ·
Cc1cccc(CN2CCC(Oc3ccc(C(=O)N4CCCC4)cc3)CC2)n1 | · | 4.7 | -0.2 | -10.4 | 0.1 | 2.1 | · | ·
Cc1ccc[n+](CC(=O)c2ccc(Br)cc2)c1 | · | · | · | -8.1 | -1.1 | · | · | ·
SMILES | EBV gp42 inh | MCL1-BIM inh | Bcl-xL primary | E coli Lon inh | MEX-5 binding | GLD-1 TGE inh | Bcl-xL conf | MCL1 BIM confirm
CCCCN1Cc2c(nc3cc(-c4ccco4)[nH]n3c2=O)C1=O | -1.6 | 66.4* | 28.6 | -4.6 | -4.2 | -11.1 | 36.7* | 50.5*
O=C(COC(=O)c1ccc([N+](=O)[O-])s1)Nc1ncc(C(F)(F)F)cc1Cl | 34.5 | + | 13.1 | -20.8 | -1.9 | 1.9 | 11.8 | 15.8
Oc1c(C=Nc2cccc3cccnc23)sc2ccccc12 | -16.8 | 128.2* | 80.2* | · | 4.1 | -151.9 | 36.7* | 99.0*
CC(=O)c1ccc2c(c1)C1C=CCC1C(c1ccncc1)N2 (stereo not given) | 14.6 | 16.6 | 15.9 | 7.5 | -1.2 | 2.5 | · | ·
COCCNc1c(-c2ccc(OC)cc2)nc2ccc(Cl)cn12 | 5.2 | 23.3 | 23.9 | -10.1 | -13.8 | 22.7 | · | ·
COc1ccc(S(=O)(=O)N2CCN(C(=O)C3COc4ccccc4O3)CC2)cc1 (stereo not given) | · | 88.5* | 12.8 | -5.8 | · | 9.5 | 16.3 | 89.9*
Cc1ccc(S(=O)(=O)N2CCCC2CNC(=O)C(=O)Nc2ccc(F)cc2)cc1 (stereo not given) | · | -8.0 | -4.2 | -1.8 | 2.5 | 5.6 | · | ·
Cc1c(Cl)cccc1NS(=O)(=O)c1ccc2c(c1)C1C=CCC1C(c1ccc(C(=O)O)cc1)N2 (stereo not given) | 79.1* | 61.1* | 38.8* | 0.8 | · | 13.3 | 28.6 | 73.9*
Cc1ncc([N+](=O)[O-])n1CC(=O)Nc1ccc(F)c(Cl)c1 | · | 11.3 | 2.1 | -5.5 | 2.4 | -6.7 | · | ·
Cc1ccccc1-c1nc2sc(C)c(C)c2c(=O)o1 | · | -8.0 | 8.1 | -5.1 | -1.8 | 3.2 | · | ·
CC(N=Cc1cccc(O)c1O)c1ccccc1 (stereo not given) | -15.6 | 66.1* | 33.3* | 10.5 | -2.7 | 14.5 | 32.4* | 71.3*
COCCN1C(=O)Cc2c1nc(N)c1c(N)nc(N3CCN(c4ccc(F)cc4)CC3)c(C#N)c21 | -19.0 | 41.7* | 21.3 | -10.7 | -0.4 | -0.2 | 7.5 | 17.0
O=C(NCc1ccc2[nH]c3c(c2c1)CCCC3)N1CCOCC1 | 30.7 | 66.5* | 64.3* | · | -13.7 | 40.2* | 52.6* | 72.4*
CC(=O)[C@]1(O)Cc2c(O)c3c(c(O)c2[C@@H](O[C@H]2C[C@H](N)[C@H](O)[C@H](C)O2)C1)C(=O)c1ccccc1C3=O | · | + | + | · | ? | + | + | +
O=C(Nc1ccc(Br)cc1)c1ccc2ncsc2c1 | · | -9.5 | -2.2 | -4.3 | -0.1 | 0.9 | · | ·
Cc1nn(C)cc1C1C2=C(CC(C)(C)CC2=O)N(c2ccccc2)C2=C1C(=O)CC(C)(C)C2 | 9.9 | 3.1 | 7.7 | -6.2 | -2.9 | 14.3 | · | ·
CCOCCCn1c(=NC(=O)c2cccs2)c(C#N)cc2c(=O)n3cccc(C)c3nc21 | 54.0* | 150.7* | 138.2* | 13.4 | -36.9* | 105.7* | 115.1* | 141.6*
